Tau filament bind – binds recombinant human tau filaments. P10636. recombinant tau filaments, thioflavin S fluorescence, 15 h; filaments grown with octadecylsulfate alongside compound. Potency, µM (highest dose often 57.1 µM), for the others: at the highest dose activity change, negative = inhibition. actives 2% (n = 71,000);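 also: potency is read from the fitted curve at half-maximal effect; % is scaled to controls: 0 for no effect and ±100 for the full control effect; actives lower thioflavin S fluorescence by blocking filaments or displacing dye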
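Quantitative HTS: thioflavine S signal from ODS-induced tau filaments, excited at 450 nm, emission 510 nm. Conditions: 1 uM tau, 30 uM ODS, 15 h at 37 C, pH 7.4.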
15-hLO inh – blocks human 15-lipoxygenase activity; AID 887; actives 1.4% (n = 74,000); purified 15hLO-1, xylenol orange hydroperoxide absorbance; Potency, µM (titrated, usually from 57.1 µM), for the others: at the top dose activity change, negative = inhibition, actives largely listed as inhibitors; also: potency is read from the fitted curve at half-maximal effect; % is scaled to controls: 0 for no effect and ±100 for the full control effect; nearly all actives have a fitted effect of over 55% in size
Target sequence (P16050 whole entry, looked up): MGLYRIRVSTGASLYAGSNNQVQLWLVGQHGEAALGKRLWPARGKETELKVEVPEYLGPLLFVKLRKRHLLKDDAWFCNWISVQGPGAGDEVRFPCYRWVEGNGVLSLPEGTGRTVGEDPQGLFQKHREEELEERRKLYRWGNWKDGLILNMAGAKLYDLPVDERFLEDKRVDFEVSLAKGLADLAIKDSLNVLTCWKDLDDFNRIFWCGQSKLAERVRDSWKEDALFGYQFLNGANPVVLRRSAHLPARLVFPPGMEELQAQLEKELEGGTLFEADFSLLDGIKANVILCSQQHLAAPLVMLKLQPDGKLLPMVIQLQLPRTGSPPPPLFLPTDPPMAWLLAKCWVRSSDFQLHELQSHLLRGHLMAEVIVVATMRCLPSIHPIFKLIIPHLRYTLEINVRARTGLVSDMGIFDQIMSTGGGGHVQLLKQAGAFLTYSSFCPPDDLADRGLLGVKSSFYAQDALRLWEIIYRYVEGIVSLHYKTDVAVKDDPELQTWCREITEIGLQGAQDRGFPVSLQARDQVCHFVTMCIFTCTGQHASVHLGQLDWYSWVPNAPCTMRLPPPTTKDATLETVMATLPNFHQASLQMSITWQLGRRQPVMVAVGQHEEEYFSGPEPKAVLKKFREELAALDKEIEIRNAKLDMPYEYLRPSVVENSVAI
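Purified human 15hLO-1 (40 nM final) in 25 mM Hepes pH 7.5, 0.01% Triton X-100 was preincubated with compound 15 min at room temperature, then reacted 6 min with 50 uM arachidonic acid; hydroperoxide detected by Fe-XO, 573/405 nm absorbance ratio.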
Ub-GFP proteasome – proteasome inhibitors stabilizing ubiquitin-GFP reporter. Ubiquitin-GFP reporter cells, proteasome inhibition, GFP fluorescence; response scale: untreated = 0%, 10 µM MG-132 = 100%. Potency, µM (top dose mostly 45.9 µM), for inactives: at the top dose activation (GFP accumulation), hits mostly activators. 67,000 tested, under 10 active; active = well fitted activation curve with a large enough effect, not every such curve was filed as active; inconclusive = small, poorly fitted or top-dose-only effect, or another doubt; inactive = no such curve, though single readings can be large or run the other way; also: potency is read from the fitted curve at half-maximal effect
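GFP accumulation read-out: laser plate cytometry counting ubiquitin(G76V)-GFP-expressing U2OS cells after 4 hr compound exposure at 37 °C. Titrations spanned 46 uM to 2.9 nM; 0% = basal, 100% = 10 uM MG-132; concentration-response curves fitted.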
DNA Pol III inh – DNA polymerase III holoenzyme inhibition. reconstituted DNA polymerase III holoenzyme replication, biochemical. Potency, µM (top dose mostly 57.1 µM), for the others: at the top dose activity change, negative = inhibition. actives 0.25% (n = 71,000); also: potency is read from the fitted curve at half-maximal effect; % is scaled to controls: 0 for no effect and ±100 for the full control effect
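Reconstituted *E. coli* holoenzyme (0.35 nM Pol III, 1 nM beta, 154 nM SSB, 2 nM primase) was preincubated with compound for 15 min at RT. Synthesis on 1.4 nM ssM13Gori ran 35 min, then was stopped with PicoGreen/EDTA and read as dsDNA fluorescence.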
HBB splicing – alters splicing of the hemoglobin beta chain; HBB splicing reporter cell assay, activation; EGFP reporter with mutant IVS2-654 intron; response scale: normalised to 500 nM splice-correcting PNA; Potency, µM (doses to about 46.1 µM), inactives show top-dose activation, most hits filed as activators; actives 0.06% (n = 65,000); AID 925; also: potency is read from the fitted curve at half-maximal effect; 0% is about no effect
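HeLa cells stably expressing EGFP interrupted by mutant beta-globin intron 2 (IVS2-654), 500/well in 2% FCS. Treated with compound for 2 days at 37C. Splicing correction scored as total well GFP intensity (488 nm excitation, 500-520 nm emission); 500 nM antisense PNA served as control.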
Epigenetic mod – epigenetic GFP locus derepression in mouse cells; actives 0.09% (n = 68,000); AID 597; mouse C127i GFP locus derepression, cytometry, 30 h; Potency, µM (titrated, usually from 46.1 µM), without a hit: at the highest dose GFP derepression (activation); also: % of control where 0% means no effect
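Read-out is the number of GFP-positive cells, scored as fluorescent objects 20 to 120 um wide, reflecting derepression of a silenced CMV-GFP reporter in murine C127i cells after 30 h compound exposure at 37 C.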
* hit, by the source's call; i = inactive; ? = inconclusive; . = no result given; ! = not active in a repeat; [ ] = remark or other dose. An excerpt weighted towards active compounds, which were near 3.2% of everything screened. Unless noted, calls follow the shape of the dose curve; as a rule, active = well fitted curve in the direction sought with a large enough effect; inconclusive = small, poorly fitted or top-dose-only effect, or another doubt; inactive = no such curve, though single readings can be large; an effect the other way counts as inactive or inconclusive.

SMILES	Tau filament bind	15-hLO inh	Ub-GFP proteasome	DNA Pol III inh	HBB splicing	Epigenetic mod
N#Cc1cc(-c2ccccc2)nn1-c1ccccc1	122%	16µM*	-3%	-4%	-1%	2%
CC(=O)N1CCN(c2ccc(NCc3ccccc3)cc2)CC1	16µM*	7.9µM*	-5%	-3%	.	0%
COc1ccc(Oc2ncc3nc(-c4ccc(OC)cc4)c(=O)n(C4CC4)c3n2)cc1	15%	-4%	13%	0%	0%	5%[9.22 µM]
Nc1nc(Cn2nnc(-c3ccccc3F)n2)nc(N2CCOCC2)n1	-4%	9%	-4%	0%	0%	0%
Oc1ccc(-c2nc(-c3ccc(O)c(O)c3)cs2)cc1	?	1.6µM*	0%	-2%	-1%	0%
CCCOc1ccc(C(=O)Nc2ccc(N3CCN(C(C)=O)CC3)cc2)cc1	?	-6%	-5%	-7%	.	2%
Nc1c2c(nc3ccccc13)CCCC2	44%	13µM*!	-1%	-10%	0%	7%
COc1ccc(CCNc2cc(=O)[nH]c(N)n2)cc1	16µM*	-10%	0%	-8%	1%	2%
Cc1ccc(O)c(-c2cc(C(F)(F)C(F)F)[nH]n2)c1	-30%	?	-2%	0%	0%	5%
CCOC(=O)c1cnc2c(C(F)(F)F)cccc2c1N1CCOCC1	16µM*	-26%	-8%	-3%	-1%	?
CCOc1ccccc1C(=O)Nc1nccs1	0%	7.9µM*	-2%	-8%	0%[57.5 µM]	2%
Cc1ccc(N(CC(=O)Nc2cccc(C)c2)S(=O)(=O)c2cccc3nonc23)cc1	16µM*	?	-11%	0%	-1%	2%
N#CC(C(=O)OC1CCCCC1)c1nc2ccccc2nc1N1CCOCC1 (stereo unspecified)	i	1%	29%	11%	-1%[57.5 µM]	26%
CO[C@H]1COC(=O)C/C=C\[C@H](C)[C@@H](OC)COC(=O)[C@@H](C)COC(=O)C/C=C\[C@@H]1C	.	5%[11.4 µM]	.	.	0%[9.22 µM]	.
Oc1ccc(N2CCN(C(c3cccs3)c3nnnn3CCc3ccccc3)CC2)cc1 (stereo unspecified)	-6%	3.2µM*	0%	-2%	.	0%
O=c1c2ccccc2nc2n1CCCS2	.	8%	.	.	.	.
CCCCC#Cc1nc(N)c2ncn([C@@H]3O[C@@H](C(=O)NCC)[C@H](O)[C@@H]3O)c2n1	-3%	-4%	-3%	1%	-1%	-2%
CC(C)C(=O)NC(c1ccco1)c1ccc2cccnc2c1O (stereo unspecified)	49%	-21%	13%	-7%	-2%[9.22 µM]	4µM*
CCOc1cccc(C(=O)Nc2ccc(N(CC)CC)cc2)c1	3.2µM*	-27%[11.4 µM]	23%[9.17 µM]	0%[11.4 µM]	-2%[0.0738 µM]	-2%
N#CC1=C(SCC(=O)c2ccc(Br)cc2)NC2=C(C(=O)CCC2)C1c1ccco1 (stereo unspecified)	.	.	.	.	.	2%[20.6 µM]
O=C(O)CCCC[C@@H]1SC[C@H]2NC(=O)N[C@H]12	?	.	-2%	-7%	.	0%[9.22 µM]
O=Nc1ccc(Nc2ccccc2)cc1	32µM*	-21%	.	1%	-1%	.
CN1CCN(c2ncc3nc(-c4cc(F)cc(F)c4)c(=O)n(C4CC4)c3n2)CC1	16µM*	-2%	2%	-8%	1%	-5%[9.22 µM]
CC1(C)S[C@@H]2[C@H](NC(=O)C3(N)CCCCC3)C(=O)N2[C@@H]1C(=O)O	2%[11.4 µM]	6%[11.4 µM]	-3%[9.17 µM]	-8%[11.4 µM]	1%[9.22 µM]	10%[9.22 µM]
COc1cc(OC)c(C2CC(=O)N3CN(c4ccccc4C)CSC3=C2C#N)cc1OC (stereo unspecified)	-22%	?	-1%	-8%	-3%[0.369 µM]	2%
SMILES	Tau filament bind	15-hLO inh	Ub-GFP proteasome	DNA Pol III inh	HBB splicing	Epigenetic mod
O=S(=O)(NCc1ccccn1)c1cccc2cccnc12	-11%	9%	-4%	-8%	0%	.
O=C(O)CCc1ccc(-c2ccc(Br)cc2)n1Cc1ccco1	?	16µM*	-3%	-18%	1%	0%
Cc1[nH]c2ccccc2c1SCCNC(=O)c1ccc(Br)o1	-8%	-17%	0%	0%	-1%	0%
COc1ccc(NC(=O)C2CCCN2S(=O)(=O)c2ccc3c(c2)CCC(=O)N3)c(OC)c1 (stereo unspecified)	25µM*	2%	-3%	2%	0%	5%
CCc1ccc(CCC(=O)Nc2sc3c(c2C#N)CCCC3)o1	-6%	16µM*	3%	-4%	-1%	1%
O=C(O)c1ccc(C(=O)O)c(C(=O)Nc2ccc3c(c2)Cc2ccccc2-3)c1	-2%[11.4 µM]	-3%[11.4 µM]	1%[9.17 µM]	-10%[11.4 µM]	4%[9.22 µM]	-1%[9.22 µM]
CC(=O)N(CCCN(C)C)CCC(C)CCC=C(C)C (stereo unspecified)	-25%	-29%	-4%	0%	0%[9.22 µM]	1%
CC(=O)Nc1cccc(NC(=O)Nc2ccc(C(C)=O)cc2)c1	20%	0%	2%	3%	0%	2%
Cc1ccc(/C=C/C2=Cc3c(sc(NC(=O)CSc4n[nH]c(N)n4)c3C#N)C(C)(C)C2)o1	64%	13µM*	-1%	-11%	?	?
CCOc1ccc2[nH]c(C)cc(=O)c2c1	-20%	-5%	-2%	1%	-2%	.
CN(C)CCOC(=O)c1ccc(N)cc1	-5%[11.4 µM]	3%[11.4 µM]	3%[9.17 µM]	-13%[11.4 µM]	1%[9.22 µM]	0%[9.22 µM]
Cc1cc(C)nc(Nc2ccc(N3CCCC3)cc2)n1	16µM*	?	5%	-2%	0%	3%
CC(=O)c1cccc(NC(=O)C2CCN(S(=O)(=O)c3c(C)n[nH]c3C)CC2)c1	25µM*	-10%	-1%	-4%	-2%	11%
Cc1conc1NC(c1cccs1)c1ccc2cccnc2c1O (stereo unspecified)	13µM*	?	-5%	8%	-5%[0.369 µM]	6%
CCOC(=O)C1=C(C)NC(=O)N[C@@H]1c1coc2cc(C)cc(C)c2c1=O	14%[11.4 µM]	1%[11.4 µM]	-1%[9.17 µM]	0%[11.4 µM]	1%[9.22 µM]	4%[9.22 µM]
Cc1cccc2cc(C#N)c(N3CCN(C)CC3)nc12	17%	11%	6%	-5%	.	-4%
Nc1cc(-c2cccc(F)c2)nn1S(=O)(=O)c1cccc2nsnc12	16µM*	-17%	9%	2%	-1%	0%
Cn1cnnc1SCC(=O)c1c[nH]c2ccccc12	-15%	2%	-1%	-5%	0%[57.5 µM]	-1%
CC(=O)C1=C(C)NC(SCC(=O)c2ccccc2)=C(C#N)C1CC(C)C (stereo unspecified)	22%	4µM*	5%	-6%	-1%[57.5 µM]	-2%
COc1ccc(-c2nc3cnc(Nc4cccc(OC)c4)nc3n(Cc3cccs3)c2=O)cc1	70%	-1%	2%	-2%	4%	3%[9.22 µM]
COc1cccc(Nc2ncccc2C(=O)NCc2ccccc2)c1	36%	-27%	0%	0%	2%	?
C[C@H](NC(=O)/C(C#N)=C/c1ccc(O)c(O)c1)c1ccccc1	?	0.25µM*	4%	-8%	1%	0%
O=C(O)CCc1ccc(-c2ccccc2)n1Cc1ccco1	-10%	-7%	-1%	-5%	.	0%

Source: PubChem BioAssay (National Center for Advancing Translational Sciences (NCATS))
